Assay results published in ChEMBL document CHEMBL3988442, “University of Dundee, Small-Polar-MMV Screening Library” (2021).

Target: T1, Methionyl-tRNA synthetase, putative (Leishmania donovani (strain BPK282A1)) (UniProt E9BF75)
T1 sequence (whole entry): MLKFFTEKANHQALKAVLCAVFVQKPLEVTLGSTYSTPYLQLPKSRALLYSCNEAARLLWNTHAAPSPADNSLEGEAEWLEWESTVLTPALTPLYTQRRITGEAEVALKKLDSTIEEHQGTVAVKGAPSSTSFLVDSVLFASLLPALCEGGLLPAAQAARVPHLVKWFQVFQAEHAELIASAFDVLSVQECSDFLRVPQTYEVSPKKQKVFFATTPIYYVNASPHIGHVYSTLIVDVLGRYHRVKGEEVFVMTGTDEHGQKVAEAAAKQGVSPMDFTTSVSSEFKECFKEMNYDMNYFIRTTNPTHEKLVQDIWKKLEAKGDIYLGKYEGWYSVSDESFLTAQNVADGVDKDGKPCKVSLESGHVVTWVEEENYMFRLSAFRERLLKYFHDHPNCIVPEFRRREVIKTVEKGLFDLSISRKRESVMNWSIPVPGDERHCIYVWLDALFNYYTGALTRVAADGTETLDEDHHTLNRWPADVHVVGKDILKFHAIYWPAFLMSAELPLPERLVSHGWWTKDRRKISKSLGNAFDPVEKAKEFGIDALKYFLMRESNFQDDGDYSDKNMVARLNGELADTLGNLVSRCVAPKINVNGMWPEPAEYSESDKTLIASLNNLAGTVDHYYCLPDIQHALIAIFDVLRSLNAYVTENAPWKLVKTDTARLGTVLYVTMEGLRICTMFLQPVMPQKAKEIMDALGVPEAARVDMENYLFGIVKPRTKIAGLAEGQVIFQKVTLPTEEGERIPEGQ
Experiment: Leishmania donovani Methionine tRNA synthetase (LdMetRS):v7. Dose response assay
Assay type: functional
Set-up: conc 80 nM, time 150 minutes

## CC(C)(C)OC(=O)N1CCN(c2ccc3ccc(C(=O)NC4CCCC4)cn23)CC1
MAX_EFFECT 20.86513995
  PXC50: < 4
MAX_EFFECT 27.19298246
  PXC50: < 4

## COc1cccc(-c2cc(C(F)(F)F)nc(N(C)C)n2)c1
MAX_EFFECT 5.18134715
  PXC50: < 4
MAX_EFFECT 6.914893617
  PXC50: < 4

## Fc1ccc(CN2CCC(F)(F)C3(CCN(c4cnccn4)C3)C2)cc1 (stereo not given)
MAX_EFFECT 10.88435374
  PXC50: < 4
MAX_EFFECT 11.21495327
  PXC50: < 4

## CCOC(=O)c1sc2nc(CN3CCCCC3)nc(NC3CC3)c2c1C
MAX_EFFECT 16.58291457
  PXC50: < 4
MAX_EFFECT 18.42751843
  PXC50: < 4

## CS(=O)(=O)Nc1cccc2c(=O)cc(C(=O)NCC3(O)CCCCC3)oc12
MAX_EFFECT 2.53968254
  PXC50: < 4
MAX_EFFECT 4.743083004
  PXC50: < 4

## CS(=O)(=O)N1CCN(c2ccc3c(F)cc(C(=O)NC4CCCC4)cn23)CC1
MAX_EFFECT 12.5
  PXC50: < 4
MAX_EFFECT 15.35087719
  PXC50: < 4

## Cc1nc(N2CC[C@@H](O)C2)c2c(-c3cccs3)csc2n1
MAX_EFFECT -2.07253886
  PXC50: < 4
MAX_EFFECT -3.723404255
  PXC50: < 4

## CCc1cc2c(NCCCN(C)C)nc(C)nc2s1
MAX_EFFECT 11.55778894
  PXC50: < 4
MAX_EFFECT 12.03931204
  PXC50: < 4

## COC(=O)c1sc2nc(C)nc(N(C)Cc3cc(C)on3)c2c1C
MAX_EFFECT 8.556149733
  PXC50: < 4
MAX_EFFECT 12.02185792
  PXC50: < 4

## Cc1nc(NCCC(C)C)c2c3c(sc2n1)CCCC3
MAX_EFFECT 30.4
  PXC50: < 4
MAX_EFFECT 33.86243386
  PXC50: < 4

## N#Cc1cccc(Nc2nccc(N3CCC(NS(=O)(=O)c4cccc(C#N)c4)CC3)n2)c1
MAX_EFFECT 35.34883721
  PXC50: < 4
MAX_EFFECT 46.85314685
  PXC50: < 4

## CC(C)(N)c1cc(Cl)cc(Cl)c1
MAX_EFFECT 14.47084233
  PXC50: < 3
MAX_EFFECT 21.86311787
  PXC50: < 3

## Cc1nc(N(C)CCC(=O)O)c2cc(-c3ccccc3)sc2n1
MAX_EFFECT 10.96256684
  PXC50: < 4
MAX_EFFECT 15.76086957
  PXC50: < 4

## Nc1noc2ccc(-c3cnc4ccc(NCc5ccccn5)nn34)cc12
MAX_EFFECT 7.291666667
  PXC50: < 4
MAX_EFFECT 11.84210526
  PXC50: < 4

## O=C(NCC1(O)CCCCC1)c1cc(=O)c2cc[nH]c(=O)c2o1
MAX_EFFECT 6.333973129
  PXC50: < 4
MAX_EFFECT 9.409888357
  PXC50: < 4

## Cc1sc2nc(-c3cccnc3)nc(NCCN3CCOCC3)c2c1C
MAX_EFFECT 3.015075377
  PXC50: < 4
MAX_EFFECT 4.668304668
  PXC50: < 4

## Cc1cc(N)n(-c2nc(C)nc3sc4c(c23)CCCC4)n1
MAX_EFFECT 11.22994652
  PXC50: < 4
MAX_EFFECT 12.02185792
  PXC50: < 4

## CS(=O)(=O)N1CCN(c2ccc3ccc(C(=O)NCCO)cn23)CC1
MAX_EFFECT 34.44976077
  PXC50: < 4
MAX_EFFECT 46.06946984
  PXC50: < 4

## Cc1nc(N[C@H](C(=O)O)C(C)C)c2c3c(sc2n1)CCCC3
MAX_EFFECT 7.978723404
  PXC50: < 4
MAX_EFFECT 8.29015544
  PXC50: < 4

## CC(C)C[C@H](N)C(=O)Nc1cccnc1Oc1ccc(Cl)cc1
MAX_EFFECT 2.186878728
  PXC50: < 4
MAX_EFFECT 7.568807339
  PXC50: < 4

## Cc1sc2nc(CCN)nc(N3CCN(S(C)(=O)=O)CC3)c2c1C
MAX_EFFECT 9.660574413
  PXC50: < 4
MAX_EFFECT 10.96605744
  PXC50: < 4

## CCOC(=O)CCN(C)c1nc(C)nc2sc(-c3ccccc3)cc12
MAX_EFFECT 45.45454545
  PXC50: < 4
MAX_EFFECT 46.44808743
  PXC50: < 4

## FC(F)(F)c1nc(N2CCCCCC2)nc2c1CCCCC2
MAX_EFFECT 4.325699746
  PXC50: < 4
MAX_EFFECT 5.793450882
  PXC50: < 4

## CS(=O)(=O)N1CCN(c2ccc3ccc(C(=O)NCCn4cccn4)cn23)CC1
BOTTOM 1.569537618, HILLSLOPE 2.334941078, MAX_EFFECT 65.07177033, TOP 65.29640188
  PXC50: 4.95
BOTTOM 7.030389685, HILLSLOPE 2.531896239, MAX_EFFECT 68.73857404, TOP 69.44063033
  PXC50: 4.79

## O=C(O)C1CCCN1c1nc(-c2ccc(Cl)c(Cl)c2)cc(C(F)(F)F)n1 (stereo not given)
MAX_EFFECT 9.660574413
  PXC50: < 4
MAX_EFFECT 10.44386423
  PXC50: < 4

## CC1CCc2c(sc3nc(CN4CCOCC4)nc(NCC4CC4)c23)C1 (stereo not given)
MAX_EFFECT 17.08542714
  PXC50: < 4
MAX_EFFECT 17.93611794
  PXC50: < 4

## NCc1ccc(Cl)cc1Cl
MAX_EFFECT 13.60691145
  PXC50: < 3
MAX_EFFECT 15.77946768
  PXC50: < 3

## CS(=O)(=O)N1CCN(c2ccc3ccc(C(=O)NCC4(CO)CCCC4)cn23)CC1
MAX_EFFECT 45.93301435
  PXC50: < 4
MAX_EFFECT 48.99451554
  PXC50: < 4

## COCC(C)NC(=O)c1ccc2ccc(N3CCN(S(C)(=O)=O)CC3)n2c1 (stereo not given)
BOTTOM 3.011130377, HILLSLOPE 1.725207909, MAX_EFFECT 55.66037736, TOP 58.49588417
  PXC50: 4.74
MAX_EFFECT 48.85844749
  PXC50: < 4

## Cc1cc(C)n(-c2nc(N(C)C)c3c4c(sc3n2)CCCC4)n1
BOTTOM 3.265302341, HILLSLOPE 1.809282706, MAX_EFFECT 78.125, TOP 100.0
  PXC50: 4.28
BOTTOM 6.620107204, HILLSLOPE 2.145601955, MAX_EFFECT 79.8245614, TOP 100.0
  PXC50: 4.28
